Only some compounds are listed: those with a hit (about 0.38% of all), similar ones and a draw of the others.
HRas wt GTP bind: modulators of GTP binding to human HRas wildtype. GST-Ras wt beads, Bodipy-FL-GTP binding, flow cytometry; actives lie on both sides. GTP binding activity, % at 10 µM. 190,000 tested, 0.14% active. P01112;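 active = GTP binding activity at least 20% away from the 100% baseline, either lowered as inhibitor or raised as activator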;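 also: 0% = unlabeled GTP competition control and 100% = no-compound control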
Target sequence (P01112 whole entry, looked up): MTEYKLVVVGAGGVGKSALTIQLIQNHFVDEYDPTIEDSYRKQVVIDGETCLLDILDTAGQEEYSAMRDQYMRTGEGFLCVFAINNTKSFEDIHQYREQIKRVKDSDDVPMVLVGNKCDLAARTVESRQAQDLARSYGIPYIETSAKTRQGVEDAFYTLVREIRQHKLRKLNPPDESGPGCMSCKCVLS
Rac1 act GTP bind: alters GTP binding to activated mutant human Rac1. 190,000 tested, 0.11% active. percent activity (GTP binding), % at 10 µM. AID 764. P63000. GST-Rac1 activated beads, fluorescent GTP binding, flow cytometry; actives lie on both sides; 100% means binding = to untreated wells;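 active = GTP binding at least 20 percentage points away from the 100% baseline, in either direction, so actives lie on both sides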
Rab7 wt modul: dog Rab7 wildtype GTP binding, inhibitors and activators; GST-Rab7 beads, fluorescent GTP binding, flow cytometry; actives lie on both sides; untreated = 100%, excess cold GTP = 0%; 190,000 tested, 0.055% active; GTP binding activity (percent of control), % at 10 µM; AID 758;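 active = fluorescent GTP binding to Rab7 beads changed by at least 20 points from the 100% baseline, either direction, mostly lower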;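 also: median green fluorescence of bound Bodipy-FL-GTP per Rab7 bead population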
Rab2 wt GTP: changes GTP binding to wildtype dog Rab2A, up or down; GST-Rab2 wt beads, Bodipy-GTP binding, flow cytometry; 190,000 tested, 0.19% active; GTP binding activity, % at 10 µM; P61105;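 active = GTP binding activity at least 20 points away from 100%, either lowered or raised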;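 also: 0% = beads with excess unlabeled GTP and 100% = no-compound control corrected for plate trend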
Rac1 wt modul: modulators of human Rac1 wildtype GTP binding; GST-Rac1 beads, fluorescent GTP binding, flow cytometry; actives lie on both sides; 0 = cold GTP competed, 100 = untreated; GTP binding activity (% of control), % at 10 µM; 190,000 tested, 0.27% active; AID 757;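 active = GTP binding activity at least 20 points away from the 100% control level, either lower or higher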
Cdc42 wt: human Cdc42 wildtype GTP binding change, either direction; AID 761; GST-Cdc42 beads, Bodipy-GTP binding, flow cytometry; actives lie on both sides; 190,000 tested, 0.2% active; P60953; percent activity (GTP binding), % at 10 µM;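 active = percent activity GTP binding at least 20 points away from the 100% baseline, either down as inhibitor or up as activator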;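 also: median bead fluorescence of bound Bodipy-FL-GTP at 100 nM; 0% = excess unlabeled GTP control and 100% = no compound control; below 100% means less GTP binding so inhibitor and above means activator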
Target sequence (P60953 whole entry, looked up): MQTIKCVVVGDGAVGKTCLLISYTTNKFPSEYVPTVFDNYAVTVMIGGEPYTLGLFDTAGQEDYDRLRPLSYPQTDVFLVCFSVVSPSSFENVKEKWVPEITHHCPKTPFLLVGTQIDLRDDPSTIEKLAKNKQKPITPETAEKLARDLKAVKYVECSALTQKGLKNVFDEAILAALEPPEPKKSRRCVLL
Active calls of the source: *; ? = inconclusive; [ ] = remark or other dose.

SMILES | HRas wt GTP bind | Rac1 act GTP bind | Rab7 wt modul | Rab2 wt GTP | Rac1 wt modul | Cdc42 wt
O=C(/C=C/c1cccc([N+](=O)[O-])c1)OCC(=O)c1ccccc1 | 101 | 96 | 98 | 94 | 106 | 96
Cc1cc2nc3c(=O)n(C4CCCCC4)c(=O)[nH]c3nc2cc1N | 76* | 87 | 93 | 73* | 74* | 79*
O=[N+]([O-])c1ccc(N/N=C/c2ccc[nH]2)cc1 | 101 | 100 | 100 | 102 | 105 | 101
O=C(CCn1ccnc1)Nc1ccc2ccccc2c1 | 97 | 97 | 104 | 96 | 101 | 95
COc1ccc(/C=C2\SC(=S)N(CCCC(=O)NNC(=O)c3ccccc3O)C2=O)cc1 | 80 | 87 | 92 | 80 | 79* | 78*
COc1ccc(S(=O)(=O)N2CCCCC2)cc1NC(=O)c1ccc([N+](=O)[O-])o1 | 86 | 87 | 97 | 84 | 74* | 82
CNC(=O)C(C)NS(=O)(=O)c1ccc(F)cc1 (centres undefined) | 40* | 36* | 27* | 36* | 34* | 37*
O=C(N/N=C/c1ccc(-c2ccccc2[N+](=O)[O-])o1)c1cncc(Br)c1 | 84 | 89 | 89 | 83 | 72* | 89
Cc1cc([N+](=O)[O-])ccc1N=Nc1c(N)[nH]n(-c2ccccc2)c1=O | 91 | 87 | 99 | 90 | 78* | 88
COc1cccc(OC)c1-c1nn2c(-c3cc(-c4ccccc4)n[nH]3)nnc2s1 | 162*[activator] | ? | ? | 167*[activator] | 206*[activator] | 179*[activator]
Cc1nnc(SCc2ccccc2CSc2nnc(C)s2)s1 | 99 | 97 | 99 | 100 | 98 | 95
Cc1c(Br)c([N+](=O)[O-])nn1CC(=O)Nc1c(C)n(C)n(-c2ccccc2)c1=O | 98 | 98 | 97 | 99 | 99 | 100
COc1ccc(NC(=O)COC(=O)c2ccc(OCc3c(C)noc3C)cc2)cc1OC | 101 | 98 | 101 | 100 | 103 | 102
CCN1CCN(c2nc3c(c(=O)n(C)c(=O)n3C)n2Cc2cccc3ccccc23)CC1 | 108 | 101 | 102 | 111 | 120*[activator] | 116
Cc1ccc(Cc2cnc(NC(=O)/C(C#N)=C/c3ccc(-c4ccc([N+](=O)[O-])cc4)o3)s2)cc1 | 82 | 83 | 79* | 83 | 84 | 82
O=C(Cn1nc2ccccc2n1)N/N=C/c1cc([N+](=O)[O-])ccc1O | 73* | 79* | 82 | 70* | 61* | 70*
CSc1nc2ccc(NS(=O)(=O)c3c(Cl)cccc3Cl)cc2s1 | 83 | 79* | 84 | 78* | 79* | 81
Cc1ccc(C(=O)COC(=O)c2ccc3c(c2)C(=O)N(c2cccc4ncccc24)C3=O)cc1 | 76* | 75* | 84 | 71* | 71* | 77*
NC(=O)c1cc2nc(-c3ccco3)cc(C(F)(F)F)n2n1 | 65* | 81 | 92 | 63* | 68* | 64*
O=C(O)c1ccccc1C(=O)NCc1cccnc1 | 101 | 102 | 97 | 100 | 104 | 99
Cn1cccc1/C=C1\SC(=S)N(NC(=O)c2ccccc2Cl)C1=O | 89 | 89 | 90 | 83 | 78* | 88
O=S1(=O)N=C(N(CCO)/N=C/c2ccccc2)c2ccccc21 | 72* | 83 | 91 | 70* | 70* | 71*
CC(C)(C)C1CCc2onc(C(=O)NC3CCCC3)c2C1 (centres undefined) | 104 | 98 | 99 | 100 | 102 | 105
O=C(O)CSc1ncccc1C(=O)O | 102 | 101 | 98 | 99 | 103 | 104
COc1ccc(-c2c3c(nc4sc5c(=O)[nH]c(C)nc5c24)CCC3)cc1 | 81 | 89 | 87 | 76* | 76* | 81
SMILES | HRas wt GTP bind | Rac1 act GTP bind | Rab7 wt modul | Rab2 wt GTP | Rac1 wt modul | Cdc42 wt
COc1ccc2nc(C)cc(SCC(=O)N/N=C/c3cccc4ccccc34)c2c1 | 98 | 97 | 97 | 98 | 98 | 98
N#CCCn1cc(C(=O)N2CCOCC2)c(-c2ccc3c(c2)OCCO3)n1 | 99 | 97 | 105 | 100 | 103 | 99
COc1ccc(-c2nnc3sc(-c4ccco4)nn23)cc1OC | 101 | 96 | 101 | 99 | 98 | 101
Cc1ccc(S(=O)(=O)N(C)C)cc1NC(=O)Cn1c(CN2CCOCC2)nc2ccccc2c1=O | 94 | 96 | 93 | 93 | 99 | 95
CC(=O)c1ccc(N2CCN(C(=O)c3ccc4c(=O)n(-c5ccccc5)c(=O)[nH]c4c3)CC2)cc1 | 108 | 106 | 104 | 107 | 121*[activator] | 105
O=C(COC(=O)c1ccc2c(c1[N+](=O)[O-])C(=O)c1ccccc1C2=O)NC1CC1 | 76* | 83 | 91 | 73* | 70* | 73*
O=C1C(=O)c2ccc(-c3ccccc3)cc2-c2ccccc21 | 100 | 99 | 101 | 99 | 107 | 97
Oc1ccc(N=C/C=C/c2cccc(Br)c2)cc1-c1nc2ccccc2s1 | 99 | 96 | 99 | 93 | 96 | 95
Cc1cc(C)nc(Nc2nc(=O)c3ccccc3s2)n1 | 110 | 114 | 104 | 117 | 165*[activator] | 135*[activator]
COc1ccc(-c2cc(C(F)(F)F)n3nc(C(=O)O)cc3n2)cc1OC | 86 | 85 | 84 | 80 | 77* | 81
Cc1ccc(C)c(CSc2ncccc2C(=O)O)c1 | 113 | 126*[activator] | 114 | 114 | 144*[activator] | 132*[activator]
c1ccc2[nH]c3cc4ncnc4cc3nc2c1 | 77* | 91 | 87 | 77* | 79* | 83
COc1ccc(/C=N/NC(=O)c2ccco2)cc1Cn1nc(C)c([N+](=O)[O-])c1C | 96 | 94 | 97 | 98 | 95 | 96
O=C(OCc1nnc(-c2ccccc2)o1)c1ccc(Cl)cc1 | 92 | 91 | 92 | 91 | 91 | 93
COc1ccc(N(CC(=O)Nc2ccccc2C(N)=O)S(=O)(=O)c2ccc(C)c([N+](=O)[O-])c2)cc1 | 91 | 90 | 95 | 92 | 89 | 90
Cc1nc2ccccc2c(=O)n1N(c1ccccc1)c1ccccc1 | 92 | 91 | 90 | 90 | 93 | 89
C=CCSC1=N/C(=C\c2cc(OCC)c(OC(C)=O)c([N+](=O)[O-])c2)C(=O)S1 | 93 | 88 | 90 | 90 | 90 | 89
CCOC(=O)c1ccc(NC(=O)c2c(NC(=O)CCC(=O)O)sc3c2CCCCC3)cc1 | 93 | 89 | 100 | 92 | 90 | 89
